Drawing on PubChem BioAssay AID1220 (Sanford-Burnham Center for Chemical Genomics, 2008), this text covers inhibition for 60 compounds.

Structures are written as SMILES. In all, about 190,000 compounds went through this assay and about 1,300 (0.68%) were called active. This is one part of a sample in which actives are shown more often than they occur. Values without a mark were called inactive. No stated cut-off is given here; in the data, active means inhibition above about 50%; inactive means the rest.

Mannose-6-phosphate isomerase (Homo sapiens), sequence (P34949 whole entry, looked up): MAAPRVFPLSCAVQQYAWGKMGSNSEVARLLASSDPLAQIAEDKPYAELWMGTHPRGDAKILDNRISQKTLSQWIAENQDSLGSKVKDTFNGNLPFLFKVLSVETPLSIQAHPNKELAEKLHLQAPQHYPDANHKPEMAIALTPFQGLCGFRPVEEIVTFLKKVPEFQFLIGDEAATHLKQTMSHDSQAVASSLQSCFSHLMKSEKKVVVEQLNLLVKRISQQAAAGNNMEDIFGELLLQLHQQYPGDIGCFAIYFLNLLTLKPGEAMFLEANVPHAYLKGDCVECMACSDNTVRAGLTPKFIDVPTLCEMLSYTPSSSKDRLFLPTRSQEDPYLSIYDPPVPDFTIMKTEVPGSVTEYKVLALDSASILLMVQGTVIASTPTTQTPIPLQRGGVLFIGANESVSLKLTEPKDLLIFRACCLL

The assay concerns the target Mannose-6-phosphate isomerase (Homo sapiens) (UniProt P34949). The assay is described as follows: MPI inhibition at elevated mannose 6-phosphate – biochemical, fluorescence intensity, high mannose 6-phosphate, primary screen (AID 1220). Conditions: recombinant PMI enzyme, coupled fluorescence intensity; at 20 µM; active compounds read high.
For orientation: inhibition means the relative decrease from the control value, in per cent. As to `O=C(Cc1ccc(Cl)cc1)N/N=C/c1cccs1`, the inhibition was 15.1%.

Turning to `Cc1cccnc1NCc1ccc(O)c2ncccc12`, the inhibition is 63.6% (active).

In the case of `CCN(CC)CCCNC(=O)c1ccc2c(SCC(=O)O)c3c(nc2c1)CCC3`, the inhibition was -9.3%.

`CCN1/C(=N\N)c2cccc3cccc1c23`: the inhibition was -13%.

Take `Cc1ccc(C)c(N=Cc2cc3c(cc2[N+](=O)[O-])OCO3)c1`: the inhibition is 41.6%.

As to `COc1cc(/C=N\NC(=O)C2C(=O)NCC2c2ccccc2)cc(OC)c1O` (stereo not given), the inhibition was 50.9% (active).

For the compound `O=C(NCCNS(=O)(=O)c1ccccc1)N1CCOCC1`, the inhibition was -0.7%.

Regarding `CCn1c(CNc2ccc(F)cc2)nnc1SCC(=O)Nc1ccccc1OC`, the inhibition is 4%.

Regarding `CCOC(=O)c1sc(NC(=O)c2ccccc2F)c(C(N)=O)c1C`, the inhibition was 56.6% (active).

As to `CCCn1c(=O)c2ccccc2n2c(SCC(=O)Nc3cc(C)on3)nnc12`, the inhibition was 0%.

On to `CCC(C(=O)OCC(=O)Nc1cc(C)ccc1OC)c1ccccc1` (stereo not given), for which the inhibition was 0.3%.

Take `Cc1ccc(NC(=O)c2cc(C)n(-c3ccccc3)c2C)cc1`: the inhibition is 9.3%.

Turning to `O=S(=O)(c1ccccc1)N1CCN=C1SCc1ccc(Cl)c(Cl)c1`, the inhibition is -0.5%.

In the case of `CCOc1ccc(NC(=S)Nc2cc(OC)c(Cl)cc2OC)cc1`, the inhibition was 24.8%.

Regarding `O=C(NCc1ccc(Cl)cc1)C(=O)NCC(c1cccnc1)N1CCN(c2ccc(F)cc2)CC1` (stereo not given), the inhibition is 2.5%.

In the case of `O=C1CN(C(=O)c2cccs2)c2ccccc2N1`, the inhibition is 3.1%.

Consider `CCOc1ccc(N=C2NN=C(c3cc(C)n(CC4CCCO4)c3C)CS2)cc1` (stereo not given), for which the inhibition is -81.4%.

On to `Oc1ccc2oc3c(c2c1/C=N/n1cnnc1)CCCC3`, for which the inhibition is 9.3%.

As to `O=C(Oc1c(CN2CCOCC2)cc(Cl)c2cccnc12)c1cccs1`, the inhibition was 56.4% (active).

With `CCCOC(=O)c1cc(NC(=O)/C=C/c2ccccc2)ccc1O`, the inhibition was 14.7%.

`Cc1[nH][nH]c(=O)c1C(c1cc([N+](=O)[O-])ccc1O)c1c(C)[nH][nH]c1=O`: the inhibition was 31.8%.

`Nc1cc(-c2ccc(Br)cc2)nn1S(=O)(=O)c1cccc2nsnc12`: the inhibition is 11.3%.

For `CCC(C)(C)n1nnnc1C(c1cc2cc(C)ccc2[nH]c1=O)N1CCCc2ccccc21` (stereo not given), the inhibition is 21.8%.

As for `Cc1cc2c(cc(C(=O)OCC(=O)NCc3ccco3)n2C)s1`, the inhibition was -6.2%.

With `O=C(CSc1nc(O)cc(=O)[nH]1)N1c2ccccc2Sc2ccccc21`, the inhibition was 7.8%.

Consider `Cc1ccc(NS(=O)(=O)Cc2ccccc2)nc1`, for which the inhibition was 16.5%.

Turning to `CCS(=O)(=O)NCCc1cc2cc(C)c(C)cc2[nH]c1=O`, the inhibition was 0.4%.

`CC1N(C)c2cccc3cccc(c23)N1C`: the inhibition is 62.9% (active).

As for `CCOc1ccc(S(=O)(=O)n2cc(F)c(=O)[nH]c2=O)cc1`, the inhibition was 11.2%.

For `COC(=O)Cc1sc(-c2ccccn2)nc1-c1ccccc1`, the inhibition is 21.2%.

On to `Nc1cc2c(cc1O)CCCC2`, for which the inhibition was 54.3% (active).

As for `COc1ccccc1CC(=O)Nc1ccc(O)cc1C(=O)O`, the inhibition is 2.5%.

Take `C=CCOn1c(C)c(C(C)=O)c2c3nonc3ccc21`: the inhibition was 49.2%.

In the case of `CS(=O)(=O)N1CCN(Cc2ccc([N+](=O)[O-])cc2)CC1`, the inhibition was 11.9%.

On to `NC(=O)NC(=O)CC1S/C(=N/N=C2\CSC(=O)N2)NC1=O` (stereo not given), for which the inhibition is 50.5% (active).

With `COCCn1c(=O)c2c(nc3n2CCN3c2ccc(C)cc2)n(C)c1=O`, the inhibition was 0.4%.

On to `CCCn1c(SCC(=O)C(C)(C)C)nc2ccccc21`, for which the inhibition is -8.2%.

Turning to `COc1ccccc1N1CCN(C(=S)Nc2ccc3nc(N4CCOCC4)cc(C)c3c2)CC1`, the inhibition was 62.5% (active).

For the compound `COc1ccc(Oc2coc3cc(OC(=O)/C=C/c4ccc(F)cc4)ccc3c2=O)cc1`, the inhibition is -6.3%.

As for `COc1cc2cc(C(N)=O)c(N)nc2cc1OC`, the inhibition is -0.4%.

On to `CCc1ccc(C=NC23CN4CN(CN(C4)C2)C3)s1`, for which the inhibition was 2%.

On to `CC(=O)c1ccc(N2CCN(CC(=O)N(CC(C)C)c3c(N)n(CC(C)C)c(=O)[nH]c3=O)CC2)cc1`, for which the inhibition is -0.1%.

For `Cc1ccccc1NC1=C/C(=N\S(=O)(=O)c2cccs2)c2ccccc2C1=O`, the inhibition is 17.2%.

On to `CC(=O)Nc1cc(C(=O)N2CCCC2)ccc1S(=O)(=O)c1ccc(Cl)cc1`, for which the inhibition is 2.8%.

For the compound `Fc1ccc(C2=Nc3cccc4cccc(c34)N2)cc1`, the inhibition is 45.2%.

On to `CCOC(=O)c1ccc(NC(=O)c2n[nH]c(=O)c3ccccc23)cc1`, for which the inhibition was -0.1%.

On to `CCCn1c(CNc2ccccc2O)nc2ccccc21`, for which the inhibition was 34.6%.

In the case of `COc1ccccc1Oc1ccc2c(c1)C(=O)N(c1ccc(Br)c3cccnc13)C2=O`, the inhibition is 8.4%.

In the case of `C/C(=C\C=C(C#N)C#N)c1cc(C#N)c(N)o1`, the inhibition was 70.9% (active).

Consider `COc1ccccc1NC(=O)c1ccc(-c2ccccc2[N+](=O)[O-])o1`, for which the inhibition was 52.9% (active).

Take `CCOC(=O)c1sc(-c2ccc(OC)cc2)cc1NC(C)=O`: the inhibition is -4.9%.

With `Cn1c(CSc2nc3ccccc3s2)nnc1SCC(=O)NCCCN1CCOCC1`, the inhibition was -11.8%.

Turning to `Cc1cc(=O)[nH]c(N/N=C/c2ccc([N+](=O)[O-])cc2)n1`, the inhibition is -4.6%.

`CCOC(=O)c1ccc(NC2=CC(=O)C(=O)c3ccccc32)cc1`: the inhibition is 57.3% (active).

Take `COc1ccccc1-n1cnnc1SCC(=O)NCC1CCCO1` (stereo not given): the inhibition is -9.1%.

For the compound `CC(=O)N1c2ccccc2NC2=C(C(=O)CCC2)C1c1cccnc1` (stereo not given), the inhibition is 6.7%.

`CC1=C(C)/C(=N/OC(=O)c2cccc([N+](=O)[O-])c2)C=CC1=O`: the inhibition was 13.4%.

Regarding `Cn1cccc1C(=O)C(=O)Nc1ccc(Cl)cc1`, the inhibition was -0.1%.

For the compound `COc1ccc(-c2nn(CCC#N)cc2/C=N/O)cc1OC`, the inhibition is 10.3%.

For the compound `CCCCOC(=O)c1ccc(S(N)(=O)=O)o1`, the inhibition was -1.2%.
